The results in this text go back to PubChem BioAssay (NCI).

Compounds without any hit were thinned out: in the full panel of roughly 83,000, 20% have a hit.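 Method: cells in 96-well plates; compound added at one concentration; 48 h incubation; percent growth measured; values under 10 scored active.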 Unmarked numbers belong to inactive results. Calls of active or inactive are those of the source.

Test in all cases: NCI-60 one-dose screen, 48 h (100 = growth as untreated, 0 = no growth, -100 = all killed)
Details in all cases: 10 µM unless noted

Test [1] deals with MOLT-4 leukemia.
Test [2] relates to SR leukemia.
The subject of test [3] is RPMI-8226 leukemia.
Test [4] has as its system OVCAR-8 ovarian.
The subject of test [5] is OVCAR-5 ovarian.
Test [6] concerns OVCAR-4 ovarian.
Test [7] has as its system SK-OV-3 ovarian.
Test [8] has as its system IGROV1 ovarian.
The test system of test [9] is OVCAR-3 ovarian.
Test [10] concerns HS 578T breast.
Test [11] has as its system NCI/ADR-RES ovarian.
Test [12] concerns T-47D breast.
The subject of test [13] is BT-549 breast.
The test system of test [14] is SW-620 colon.
Test [15] relates to HCC-2998 colon.
The test system of test [16] is KM12 colon.
In test [17] the test system is MDA-MB-435 melanoma.
For test [18], the system named is MCF7 breast.
In test [19] the test system is HCT-116 colon.

Turning to `COC(=O)[C@@H](C)C[C@H](Cc1ccccc1)NC(=O)c1csc([C@@H](C[C@H](C(C)C)N(C)C(=O)[C@H](C)NC(=O)[C@H]2CCCN2C)OC(C)=O)n1`, the growth was 42.6% in test [1]; 14.1% in test [2]; 9.55% (active) in test [3]; 58.3% in [4]; 110% in [5]; 88.9% in test [6]. In addition, the growth in test [7] was 73.2%; in [8], 58.1%; in test [9] it was 17.9%; in test [10], 17.6%; in test [11], 92.4%; in test [12], 50.9%. Moreover, the growth was 36.9% in test [13], 28.5% in [14], 62.8% in test [15] and 30.7% in test [16].
Consider `C/C(CC(C)(C)N1CC1)=N\NC(=O)Nc1cccc2ccccc12`, for which the growth in [1] was 12.2%; in [2], 20.9%; in [3] it was 72.7%; in test [4] it was 44.1%; in test [5], 100%; in test [6] it was 55.8%. The growth was 79.3% in test [7]; 38.8% in test [8]; 48.3% in [9]; 79.8% in test [10]; 55.8% in test [12]; 68.5% in test [13]. Moreover, the growth in test [17] is 79.6%; in test [14], 52.3%; in test [18], 24.9%; in test [19] it was 46.5%; in test [15] it was 75.3%; in test [16], 75.9%.
On to `N/C(=N/N=C/c1ccncc1)N[N+](=O)[O-]`, for which the growth in [1] is 84.2%; in [2] it was 90.9%; in test [3] it was 106%; in [4], 103%; in [5], 94.2%; in test [6], 103%. Besides, the growth was 111% in test [7]; 108% in test [8]; 113% in test [9]; 106% in test [10]; 104% in [11]; 89.6% in test [13]. Moreover, the growth in [17] was 105%; in test [14], 106%; in [18], 99.1%; in test [19], 102%; in [15] it was 109%; in test [16], 100%.
As for `OCCCCCNC1CCCCC1`, the growth in [1] is 83.9%; in [2], 89.7%; in [3], 102%; in test [4], 103%; in test [5], 86.3%; in [6] it was 103%. Further, the growth in test [7] was 102%; in test [8] it was 103%; in test [9], 125%; in test [11], 103%; in [12] it was 95.4%; in test [13], 105%. In addition, the growth in [17] is 104%; in test [14], 107%; in [18], 103%; in test [19], 94.7%; in test [15] it was 104%; in test [16] it was 111%.
For `COc1cc(/C=N/C2=C(C#N)C(c3ccco3)c3c(c4cc(C)ccc4oc3=O)O2)cc(OC)c1OC` (centres undefined), the growth was 106% in test [1]; 74.8% in test [2]; 101% in test [3]; 101% in test [4]; 105% in test [5]; 97.6% in test [6]. Besides, the growth in [7] was 92.6%; in test [8], 83.1%; in [9], 91.4%; in test [10], 64.3%; in test [11], 96.3%; in [12], 88.2%. In addition, the growth in test [13] was 91.1%; in test [14] it was 81.7%; in test [18], 70.1%; in test [19], 84.9%; in test [15], 109%; in test [16], 81.4%.
For `O=C1CCC2(O)[C@@H]3Cc4ccc(O)c5c4[C@]2(CCN3Cc2ccoc2)C1O5` (some centres undefined), the growth in test [1] was 101%; in test [2], 95.4%; in test [3] it was 101%; in test [4], 102%; in test [5] it was 98.7%; in test [6], 105%. Moreover, the growth in test [7] is 105%; in test [8] it was 112%; in [9] it was 107%; in test [10], 105%; in test [12], 98.1%; in test [13], 110%. The growth in test [17] was 105%; in [14], 102%; in [18] it was 97.5%; in test [19], 88.1%; in [15], 104%; in test [16], 98.2%.
For the compound `COC(=O)[C@@H](C)C[C@H](Cc1ccccc1)NC(=O)c1csc([C@@H](C[C@H](C(C)C)N(C)C(=O)[C@@H](NC(=O)[C@H]2CCCCN2C)C(C(F)(F)F)C(F)(F)F)OC(C)=O)n1`, the growth in [1] was 5.94% (active); in test [2], 5.49% (active); in test [3], 11.2%; in test [4], 16.8%; in test [5] it was 39.6%; in test [6], 43.7%. Further, the growth in test [7] is 16.4%; in test [8], 20.2%; in test [9] it was -42.5% (active); in test [10], 17.6%; in test [11], 23.8%; in test [12], 59.7%. Also, the growth was -21.6% (active) in [13]; 23.1% in test [14]; 12.2% in test [18]; -10.3% (active) in test [19]; 19.9% in [15]; 7.94% (active) in test [16].
Turning to `CNC(=O)Oc1ccc(C(C)(C)C)cc1OC(=O)NC`, the growth was 81.6% in test [1]; 87.9% in test [2]; 95.5% in test [3]; 100% in test [4]; 108% in test [5]; 96.3% in test [6]. For the same compound, the growth in [7] is 88.4%; in [8], 104%; in [9] it was 102%; in test [10], 106%; in [11] it was 104%; in test [12], 98.9%. Further, the growth in test [17] is 97%; in [14], 94.8%; in [18], 93.9%; in test [19] it was 93%; in test [15] it was 103%; in [16] it was 99.8%.
Consider `C[C@]12C[C@@H](CO)[C@H](O)C[C@@H]1CC[C@@H]1[C@@H]2CC[C@]2(C)[C@@H](O)CC[C@@H]12`, for which the growth was 85.8% in test [1]; 79.4% in [2]; 91.9% in test [3]; 96.8% in test [4]; 104% in [5]; 105% in test [6]. For the same compound, the growth is 106% in [7]; 105% in [8]; 101% in [9]; 99.6% in test [11]; 104% in test [12]; 78.9% in test [13]. Further, the growth in test [17] is 105%; in [14], 101%; in test [18], 121%; in test [19] it was 103%; in test [15] it was 97.9%; in test [16] it was 101%.
For the compound `CCCCCCCCOC(=O)CCN1CC1`, the growth in test [1] is 103%; in test [2], 101%; in [3], 103%; in test [4] it was 102%; in [5] it was 104%; in test [6], 115%. In addition, the growth in test [7] was 109%; in test [8], 115%; in test [9], 108%; in [10], 99.6%; in [12] it was 108%; in [13] it was 107%. The growth in [17] is 105%; in test [14] it was 113%; in [18], 102%; in [19] it was 112%; in test [15], 110%; in test [16], 109%.
As to `Nc1ccc2c(c1)Cc1cc(Br)ccc1-2`, the growth was 71% in test [1]; 84.6% in [2]; 79.8% in test [3]; 107% in [4]; 110% in test [5]; 99.9% in test [6]. Besides, the growth in [7] was 101%; in test [8], 104%; in test [9], 114%; in test [10], 111%; in test [11] it was 101%; in [12], 102%. Besides, the growth is 111% in [17]; 108% in [14]; 64.7% in [18]; 98.2% in [19]; 99.7% in [15]; 105% in test [16].
Turning to `COc1ccc(S(=O)(=O)N(Cc2ccc3c(c2)C=CC(C)(C)O3)c2ccccc2)cc1OC`, the growth was 74.4% in test [1]; 75.9% in test [2]; 46.2% in [3]; 79.9% in test [4]; 103% in [5]; 70.6% in [6]. Besides, the growth in [7] was 90.7%; in test [8] it was 75.6%; in [9], 74.3%; in test [10], 91.1%; in test [11] it was 68.7%; in test [12], 55.1%. Besides, the growth in test [13] was 54%; in test [14], 87.1%; in test [18] it was 50.7%; in test [19] it was 63%; in test [15] it was 73.6%; in [16], 88.7%.
`ClCCN(CCCl)Cc1ccc(Nc2ccnc3cc(Cl)ccc23)cc1`: the growth in test [1] is -33.5% (active); in test [2] it was -15.9% (active); in [3], 0.54% (active); in [4], 37.9%; in test [5], 74.1%; in test [6], 48.2%. In addition, the growth was 53.5% in [7]; 55.4% in test [8]; 39.7% in test [9]; 71.3% in test [11]; 36.2% in test [12]; 65.2% in test [13]. For the same compound, the growth in test [17] was 39.6%; in [14], 34.3%; in test [18], 18%; in [19], 36.5%; in test [15], 71%; in test [16], 62.9%.
Take `Cc1ccccc1NC(=NCCCN1CC1)Nc1ccccc1C`: the growth in test [1] was 70.8%; in test [2] it was 69.7%; in [3], 95.2%; in [4] it was 82.6%; in [5], 123%; in test [6] it was 88.9%. Further, the growth in test [7] is 79.9%; in test [8], 82%; in [9], 90.4%; in [10] it was 97.4%; in test [12], 74.5%; in test [13] it was 104%. For the same compound, the growth in test [17] was 93%; in test [14], 87.1%; in [18], 68.9%; in test [19], 79.8%; in test [15], 102%; in test [16] it was 94.6%.
Consider `CC12CCC(O)CC1=CCC1C2CCC2(C)C(O)CCC12` (centres undefined), for which the growth in test [1] was 114%; in [2] it was 106%; in [3], 94.6%; in test [4], 112%; in [5], 97.3%; in test [6], 110%. In addition, the growth in [7] is 118%; in test [8] it was 113%; in test [9] it was 104%; in test [10] it was 105%; in test [11], 110%; in [12], 99.4%. In addition, the growth in test [17] is 104%; in [14], 105%; in [18], 116%; in test [19] it was 104%; in [15] it was 109%; in [16] it was 105%.
With `O[C@H](CN1CC1)[C@@H](O)CN1CC1`, the growth was 32.8% in test [1]; 16.9% in test [2]; 88% in test [3]; 55% in [4]; 103% in test [5]; 93.1% in [6]. Besides, the growth in test [7] was 49.5%; in test [8] it was 93.9%; in test [9], 101%; in test [10], 97.1%; in test [11] it was 56.3%; in test [12], 48%. The growth in test [13] was 81.9%; in test [14], 64.4%; in [18], 41.7%; in [19], 66.3%; in test [15] it was 97%; in test [16], 91.5%.
Regarding `O=[N+]([O-])CC(O)C(Cl)(Cl)Cl` (centres undefined), the growth in [1] is 107%; in test [2], 98.5%; in [3] it was 71.7%; in test [4], 116%; in [5], 93.6%; in test [6], 94.2%. In addition, the growth in test [7] is 100%; in test [8], 102%; in test [9] it was 116%; in test [11], 104%; in test [12], 89.6%; in test [13], 58%. Moreover, the growth in [17] was 103%; in test [14], 95.8%; in test [18], 95.5%; in [19], 102%; in test [15], 106%; in [16], 107%.
